Measurements: ChEMBL document CHEMBL3988442, “University of Dundee, Small-Polar-MMV Screening Library” (2021)
Among all 48,000 compounds or so, about 13,000 (27%) showed an effect of 50% or more. This is one part of the list.

What follows are compounds tested on Wolbachia pipientis (assay: Anti-Wolbachia Cell-Based Screen). Conditions: 5 µM.
Type: functional
Design: scale not given: in the data most compounds retested in dose-response had high values

**Q.** With `Cn1ccnc1SCCNC1CCN(c2ncccn2)CC1` as the compound, how does the “Percent Effect” value read?
**A.** Its value is 12.3%.

**Q.** With `O=C(c1cccn1-c1ccc2c(c1)OCCO2)N1CCCC1` as the compound, how does the “Percent Effect” value read?
**A.** The value was 97.35%.

**Q.** How did the “Percent Effect” value turn out when `CC(C)c1nc(O)c2nnn(C[C@@H]3CCCN(Cc4cccs4)C3)c2n1` was run?
**A.** The value was 127%.

**Q.** Which “Percent Effect” value does the source give for `COCCCC1(CO)CCCN(C(=O)c2cnc(C3CC3)nc2)C1` (configuration not stated) here?
**A.** The value was -3.858%.

**Q.** `CCN1CC2(CCC1=O)CCN(Cc1nncn1C)CC2` was tested. Which “Percent Effect” value did it give?
**A.** Its value is -22.02%.

**Q.** With `CCS(=O)(=O)CCCN1CCSCC1c1ccc(Cl)cc1` (configuration not stated) as the compound, how does the “Percent Effect” value read?
**A.** The value was 4.065%.

**Q.** Which “Percent Effect” value does the source give for `CSCCC(=O)N1CCCCC1CCn1cccn1` (configuration not stated) here?
**A.** The value was -3.819%.

**Q.** How did the “Percent Effect” value turn out when `Cc1cnn(C(C)C2CC2)c1NC(=O)c1cnccn1` (configuration not stated) was run?
**A.** The value was 2.38%.

**Q.** `Cc1nc(CN2C[C@H]3C[C@H](C(=O)NCC4CC4)N(C)[C@H]3C2)cs1.O=C(O)C(F)(F)F.O=C(O)C(F)(F)F.O=C(O)C(F)(F)F` was tested. Which “Percent Effect” value did it give?
**A.** Its value is 116.2%.

**Q.** Which “Percent Effect” value does the source give for `COc1ccc(Oc2cccnc2)cc1CN1CCCC1` here?
**A.** The value was 40.81%.

**Q.** With `CCc1nc(CCNC(=O)NC2CCN(C(C)C)C2)sc1C` (configuration not stated) as the compound, how does the “Percent Effect” value read?
**A.** The value was -28.06%.

**Q.** With `Cc1noc(C)c1CN1CCc2ncnc(-c3ccccc3)c2CC1.O=C(O)C(F)(F)F` as the compound, how does the “Percent Effect” value read?
**A.** The value was 91.91%.

**Q.** `CCCn1nccc1-c1cnc(CC2CCN(C(C)=O)C2)cn1` (configuration not stated) was tested. Which “Percent Effect” value did it give?
**A.** The value was 102.9%.

**Q.** Which “Percent Effect” value does the source give for `Cc1ccc(Nc2nccc(C3CCN(C(=O)CO)C3)n2)nc1` (configuration not stated) here?
**A.** Its value is 147.3%.

**Q.** How did the “Percent Effect” value turn out when `COc1ccc(S(=O)(=O)N2CCC[C@@H]3CN(C(=O)C4CC4)C[C@@H]32)cc1F` was run?
**A.** Its value is 83.03%.

**Q.** Which “Percent Effect” value does the source give for `Cc1ccccc1OCCC(=O)N(C)Cc1c(C)noc1C` here?
**A.** The value was -17.09%.

**Q.** Which “Percent Effect” value does the source give for `CC(C)c1n[nH]c(C(=O)Nc2cc[nH]n2)c1Br` here?
**A.** The value was -7.047%.

**Q.** With `CCn1cc(CN2C[C@H]3CC[C@@H]2CN(C(=O)c2ccncc2)C3)cn1` as the compound, how does the “Percent Effect” value read?
**A.** The value was 5.818%.

**Q.** How did the “Percent Effect” value turn out when `CNc1cc(C2CCCN2C(=O)CCc2cnn(C)c2C)ccn1` (configuration not stated) was run?
**A.** The value was 114.3%.

**Q.** How did the “Percent Effect” value turn out when `COc1ccc(F)cc1CN1CCCC1Cn1nc(C)nc1C` (configuration not stated) was run?
**A.** Its value is 149.5%.

**Q.** Which “Percent Effect” value does the source give for `CS(=O)(=O)N1CCC2(CC1)c1ccccc1[C@@H](N1CCSCC1)[C@@H]2O` here?
**A.** The value was -3.022%.

**Q.** Which “Percent Effect” value does the source give for `Cc1cccnc1CN1CCN(CC(=O)N(C)C)[C@@H]2CS(=O)(=O)C[C@@H]21` here?
**A.** Its value is 1.676%.

**Q.** Which “Percent Effect” value does the source give for `N#Cc1cccnc1NCCNC(=O)NCCSC(F)(F)F` here?
**A.** The value was 18.52%.

**Q.** For `NC(=O)c1ccc(C(=O)N2CCCC(n3ccnc3)C2)s1` (configuration not stated), which “Percent Effect” value is on record?
**A.** The value was 109.7%.

**Q.** Which “Percent Effect” value does the source give for `Cc1nn(C)c(C)c1CCC(=O)Nc1nnc(C2CC2)s1` here?
**A.** The value was 27.73%.

**Q.** `COCc1cc(C[C@@H]2CC[C@H](O)[C@@H](CN(C)C)O2)no1` was tested. Which “Percent Effect” value did it give?
**A.** The value was 7.016%.

**Q.** How did the “Percent Effect” value turn out when `COc1ccc(-c2ccccc2CCN)c(OC)c1OC` was run?
**A.** Its value is -10.47%.

**Q.** How did the “Percent Effect” value turn out when `Cc1c[nH]cc1C(=O)N1CCN(CCc2cccs2)CC1` was run?
**A.** The value was -2.994%.

**Q.** With `Nc1ncc(CN2CCC(CCC(=O)NC3CC3)CC2)cn1` as the compound, how does the “Percent Effect” value read?
**A.** Its value is 2.927%.

**Q.** Which “Percent Effect” value does the source give for `CN(Cc1ncnn1C)C(=O)CCn1ccc2ccccc21` here?
**A.** The value was -15.17%.

**Q.** `CN(C)C(=O)NCc1nnc2n1CCN(Cc1ccsc1)C2` was tested. Which “Percent Effect” value did it give?
**A.** Its value is 3.865%.

**Q.** How did the “Percent Effect” value turn out when `NCC1Cc2cc(-c3cnccn3)cc(Cl)c2O1` (configuration not stated) was run?
**A.** Its value is 3.613%.

**Q.** `CNC(=O)[C@@H]1C[C@H](N)CN1S(=O)(=O)c1cc(Cl)cc(Cl)c1O` was tested. Which “Percent Effect” value did it give?
**A.** The value was -28.57%.

**Q.** Which “Percent Effect” value does the source give for `O=C(NCCn1ccnc1)NCc1ccc(N2CCCCCC2)nc1` here?
**A.** The value was 15.34%.

**Q.** `Cc1ccccc1OCCN(C)Cc1noc(CC(C)C)n1` was tested. Which “Percent Effect” value did it give?
**A.** Its value is -23.34%.

**Q.** How did the “Percent Effect” value turn out when `O=C(O)C1c2nc[nH]c2CCN1Cc1cc(-c2ccccc2)no1` (configuration not stated) was run?
**A.** The value was -8.907%.

**Q.** `Cc1noc(C)c1CN(C)C(=O)NC(C)c1cccs1` (configuration not stated) was tested. Which “Percent Effect” value did it give?
**A.** Its value is -8.281%.

**Q.** `CN(CC1(C)COC1)C(=O)c1cc(-c2ccnn2C)nc2ccccc12` was tested. Which “Percent Effect” value did it give?
**A.** The value was 116.9%.

**Q.** `COc1ccc(-c2nnc(C(C)N3CCC4(CC3)OCCO4)o2)cc1` (configuration not stated) was tested. Which “Percent Effect” value did it give?
**A.** Its value is -10.61%.

**Q.** For `COc1cccc2ccc(N3CCC(O)(C(=O)O)CC3)nc12`, which “Percent Effect” value is on record?
**A.** The value was 85.02%.

**Q.** With `CC(C)NC(=O)[C@@]12CCO[C@@H]1CCN(Cc1ccc3c(c1)OCO3)C2.O=C(O)C(F)(F)F` as the compound, how does the “Percent Effect” value read?
**A.** Its value is 90.31%.

**Q.** With `CCOCc1cncc2c1CCN(S(=O)(=O)c1ccc(C)cc1)C2` as the compound, how does the “Percent Effect” value read?
**A.** Its value is 7.269%.

**Q.** For `CC(C)CCC(=O)NC(C#N)CC(C)C` (configuration not stated), which “Percent Effect” value is on record?
**A.** Its value is 5.343%.

**Q.** `CS(=O)(=O)NCC1CCCN(c2ccc(C#N)cn2)C1` (configuration not stated) was tested. Which “Percent Effect” value did it give?
**A.** Its value is 7.798%.

**Q.** Which “Percent Effect” value does the source give for `Cc1nccc(N2C[C@H](NC(=O)CNS(C)(=O)=O)[C@@H](C3CC3)C2)n1` here?
**A.** Its value is -1.379%.

**Q.** How did the “Percent Effect” value turn out when `CCN1CCC(CNC(=O)C(c2ccc(F)cc2)N(C)C)(N(C)C)CC1` (configuration not stated) was run?
**A.** The value was -1.923%.

**Q.** `Cc1ncsc1C(=O)NC1CCN(CCC(N)=O)CC1` was tested. Which “Percent Effect” value did it give?
**A.** Its value is -6.823%.

**Q.** For `O=C(C1CCOCC1)N1CC[C@@H](O)[C@@H]1Cc1ccncc1`, which “Percent Effect” value is on record?
**A.** The value was 93.36%.

**Q.** How did the “Percent Effect” value turn out when `Cn1cncc1C(=O)N1C[C@@H]2CCN(c3cnccn3)C[C@@H]2C1.O=C(O)C(F)(F)F` was run?
**A.** The value was -2.415%.

**Q.** Which “Percent Effect” value does the source give for `CCC(=O)N1CCCC(C(=O)NCc2noc(Cc3ccccc3)n2)C1` (configuration not stated) here?
**A.** Its value is 1.423%.

**Q.** With `O=c1c2ccc(C(F)(F)F)cc2ncn1CCCN1CCCCC1CO` (configuration not stated) as the compound, how does the “Percent Effect” value read?
**A.** The value was 127.8%.

**Q.** How did the “Percent Effect” value turn out when `O=C(C1CCCO1)N1CCc2onc(-c3ccc(Cl)cc3)c2C1` (configuration not stated) was run?
**A.** The value was 0.5907%.

**Q.** With `Cc1ccc(C)c(C(NC(=O)C(C)(C)C)c2cccnc2)c1` (configuration not stated) as the compound, how does the “Percent Effect” value read?
**A.** Its value is 4.189%.

**Q.** For `CN(CCn1nc2ccccn2c1=O)CC(=O)N(C)C1CCCCC1`, which “Percent Effect” value is on record?
**A.** The value was 82.2%.

**Q.** How did the “Percent Effect” value turn out when `CC(=O)N1CCN(c2nc3c(cnn3C(C)(C)C)c(=O)[nH]2)CC1` was run?
**A.** Its value is -9.111%.

**Q.** How did the “Percent Effect” value turn out when `Cc1ccc(C(=O)NCCN2CCOCC2)c(=O)[nH]1` was run?
**A.** The value was 10.08%.

**Q.** Which “Percent Effect” value does the source give for `CC(NC(=O)c1cccc[n+]1[O-])C1CC1` (configuration not stated) here?
**A.** The value was -12.99%.

**Q.** For `Cc1nc(C(=O)N2C[C@@H]3COC[C@]3(COCc3cccnc3)C2)cs1`, which “Percent Effect” value is on record?
**A.** Its value is -15.42%.

**Q.** How did the “Percent Effect” value turn out when `CCN(CC)C(=O)CCCNC(=O)c1csc(NC2CC2)n1` was run?
**A.** The value was -10.76%.

**Q.** `COCCN1CCN(Cc2c(C)noc2C)Cc2ccc(C)nc21.O=C(O)C(F)(F)F.O=C(O)C(F)(F)F` was tested. Which “Percent Effect” value did it give?
**A.** Its value is -3.796%.

**Q.** Which “Percent Effect” value does the source give for `COCc1cccc(C(=O)N2CCN(C3=NCC(C)(C)S3)CC2)c1` here?
**A.** Its value is 0.6755%.

**Q.** How did the “Percent Effect” value turn out when `COc1ccc(-c2noc(C(N)CCSC)n2)cc1OC` (configuration not stated) was run?
**A.** The value was 100.4%.

**Q.** `O=C(NC1CC1)N1CCn2c(Cn3cccn3)cnc2C1.O=C(O)C(F)(F)F` was tested. Which “Percent Effect” value did it give?
**A.** The value was 5.205%.

**Q.** How did the “Percent Effect” value turn out when `Cc1ccc(C(=O)N2C[C@@H]3COC[C@]3(COCc3cccnc3)C2)cn1` was run?
**A.** Its value is -15.81%.

**Q.** `CCCn1[nH]cc/c1=N\C(=O)CN1CCCC1Cn1nc(C)nc1C` (configuration not stated) was tested. Which “Percent Effect” value did it give?
**A.** Its value is -1.859%.

**Q.** How did the “Percent Effect” value turn out when `CCc1nnc(CNc2ccc(CC(=O)N3CCSCC3)cc2)o1` was run?
**A.** The value was 7.337%.

**Q.** With `CCCc1cc(=O)[nH]c(-c2cccc(CN3CCN4CCCC4C3)c2)n1` (configuration not stated) as the compound, how does the “Percent Effect” value read?
**A.** The value was -7.506%.
